# About 79,000 compounds went through this panel and 15% of them were active in at least one assay; those are over-represented in the sample as a whole. Values without a mark were called inactive. The source made the active and inactive calls. Cut-off read from the data, not from the text of the source: active = growth inhibition above about 70%; inactive = the rest.
# Assays:
# [1] = NCI Yeast Anticancer Drug Screen. Data for the wt1 strain (AID 149);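 note: 0% = growth of vehicle-treated wt1 cultures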; details: S. cerevisiae wt1 strain (SPY 50644) growth inhibition, hits give high values
# Procedure, shortened: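 Using yeast strain wt1, compound-induced growth inhibition was determined against vehicle-treated cultures.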
# [2] = NCI Yeast Anticancer Drug Screen. Data for the rad50EPP+ strain (AID 151);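 note: 0% = growth of vehicle-treated control cultures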; details: S. cerevisiae rad50 mutant strain, hits give high values
# Procedure, shortened: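 Read-out is yeast growth inhibition relative to vehicle; cells used were the rad50EPP+ strain.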
# [3] = NCI Yeast Anticancer Drug Screen. Data for the mgt1 strain (AID 153); details: S. cerevisiae mgt1 mutant growth inhibition, hits give high values
# Procedure, shortened: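 Measured: inhibition of mgt1 yeast growth by compound, normalized to vehicle-treated cultures.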
# [4] = NCI Yeast Anticancer Drug Screen. Data for the rad50 strain (AID 155);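 note: 0% = growth of vehicle-only cultures of the same strain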; details: S. cerevisiae rad50 strain growth inhibition, hits give high values
# Procedure, shortened: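 Relative growth inhibition (compound vs vehicle) was measured in yeast with a defined repair-gene alteration.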
# [5] = NCI Yeast Anticancer Drug Screen. Data for the mec2-1 strain (AID 157); details: S. cerevisiae mec2-1 strain, hits give high values
# Procedure, shortened: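 Using mec2-1 yeast: add compound, measure growth, express inhibition versus vehicle-treated cultures.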
# [6] = NCI Yeast Anticancer Drug Screen. Data for the rad14 strain (AID 159);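 note: 0% = growth of vehicle-treated control cultures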; details: S. cerevisiae rad14 strain growth inhibition, hits give high values
# Procedure, shortened: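 Screen for anticancer potential: a yeast strain altered in DNA damage repair is grown with compound, and reduced growth is quantified against vehicle controls.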
# [7] = NCI Yeast Anticancer Drug Screen. Data for the sgs1 mgt1 strain (AID 161);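 note: 0% = growth of cultures given vehicle only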; details: S. cerevisiae sgs1 mgt1 strain, hits give high values
# Procedure, shortened: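 Percent growth inhibition was derived by comparing compound-exposed mutant yeast with vehicle-exposed cultures. The strain carries alterations in DNA damage repair.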
# [8] = NCI Yeast Anticancer Drug Screen. Data for the CLN2oe strain (AID 163);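 note: 0% = growth of vehicle-only control cultures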; details: S. cerevisiae CLN2oe strain, hits give high values
# Procedure, shortened: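 Whole-cell yeast growth assay. A strain engineered for altered cell-cycle control received compound, and inhibition relative to vehicle-treated cultures was recorded.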
# [9] = NCI Yeast Anticancer Drug Screen. Data for the cln2 rad14 strain (AID 165);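 note: 0% = growth equal to vehicle treated cultures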; details: S. cerevisiae cln2 rad14 strain, hits give high values
# Procedure, shortened: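 Yeast strain cln2 rad14, bearing defects in cell cycle control and DNA repair, serves as the test system; values reflect growth inhibition compared with vehicle.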
# [10] = NCI Yeast Anticancer Drug Screen. Data for the bub3 strain (AID 167); details: S. cerevisiae bub3 mutant strain, hits give high values
# Procedure, shortened: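 Screening used yeast with an engineered genetic alteration affecting cell cycle control. Compound-exposed cultures were compared with vehicle cultures, and reduced growth was taken as inhibition.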
# [11] = NCI Yeast Anticancer Drug Screen. Data for the wt2 strain (AID 169);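 note: 0% = growth of vehicle-treated yeast cultures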; details: S. cerevisiae wt2 strain growth inhibition, hits give high values
# Procedure, shortened: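 Treated yeast vs. vehicle-treated yeast: growth inhibition determined.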
# [12] = NCI Yeast Anticancer Drug Screen. Data for the mlh1 strain (AID 171);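 note: 0% = growth of vehicle-treated control cultures of the same strain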; details: S. cerevisiae mlh1 strain growth inhibition, hits give high values
# Procedure, shortened: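 A yeast strain with a defined genetic lesion serves as the test organism. Cultures receive compound or vehicle, and growth is measured.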
# [13] = NCI Yeast Anticancer Drug Screen. Data for the sgs1 strain (AID 173);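 note: 0% = growth of vehicle-only control cultures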; details: S. cerevisiae sgs1 mutant, hits give high values
# Procedure, shortened: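 A genetically defined yeast mutant is incubated with the test compound, and its growth is compared to that of the same strain given vehicle.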
# [14] = NCI Yeast Anticancer Drug Screen. Data for the mlh1 rad18 strain (AID 175); details: S. cerevisiae mlh1 rad18 strain growth inhibition, hits give high values
# Procedure, shortened: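 Steps: expose repair-defective yeast to compound; measure growth; express inhibition against vehicle-treated controls.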
# [15] = NCI Yeast Anticancer Drug Screen. Data for the rad18 strain (AID 177); details: S. cerevisiae rad18 mutant growth inhibition, hits give high values
# Procedure, shortened: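 Measured value is growth inhibition of a yeast strain bearing a DNA repair alteration, referenced to vehicle-treated cells.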
# [16] = at 5.0 µM (retest, dose inferred, filed as 0.5)
# [17] = at 50.0 µM (retest, dose inferred, filed as 5.0)
smiles,measurement,setting,value
S=C(Nc1ccc(Cl)cc1)SC1CCCCC1,growth inhibition,[1]; at 1.2 µM,7%
same,growth inhibition,[1]; at 3.7 µM,0%
same,growth inhibition,[1]; at 11.0 µM,47%
same,growth inhibition,[1]; at 33.0 µM,98% (active)
same,growth inhibition,[1]; at 100.0 µM,98% (active)
same,growth inhibition,[2]; at 1.2 µM,7%
same,growth inhibition,[2]; at 3.7 µM,22%
same,growth inhibition,[2]; at 11.0 µM,61%
same,growth inhibition,[2]; at 33.0 µM,98% (active)
same,growth inhibition,[2]; at 100.0 µM,98% (active)
same,growth inhibition,[3]; at 1.2 µM,16%
same,growth inhibition,[3]; at 3.7 µM,40%
same,growth inhibition,[3]; at 11.0 µM,33%
same,growth inhibition,[3]; at 33.0 µM,98% (active)
same,growth inhibition,[3]; at 100.0 µM,99% (active)
same,growth inhibition,[4]; at 1.2 µM,-4%
same,growth inhibition,[4]; at 3.7 µM,9%
same,growth inhibition,[4]; [16],12%
same,growth inhibition,[4]; at 11.0 µM,96% (active)
same,growth inhibition,[4]; at 33.0 µM,99% (active)
same,growth inhibition,[4]; [17],65%
same,growth inhibition,[4]; at 50.0 µM,83.2% (active)
same,growth inhibition,[4]; at 100.0 µM,99% (active)
same,growth inhibition,[5]; at 1.2 µM,-17%
same,growth inhibition,[5]; at 3.7 µM,7%
same,growth inhibition,[5]; [16],1%
same,growth inhibition,[5]; at 11.0 µM,93% (active)
same,growth inhibition,[5]; at 33.0 µM,99% (active)
same,growth inhibition,[5]; [17],40%
same,growth inhibition,[5]; at 50.0 µM,85.5% (active)
same,growth inhibition,[5]; at 100.0 µM,96% (active)
same,growth inhibition,[6]; at 1.2 µM,-24%
same,growth inhibition,[6]; at 3.7 µM,-20%
same,growth inhibition,[6]; at 11.0 µM,27%
same,growth inhibition,[6]; at 33.0 µM,97% (active)
same,growth inhibition,[6]; at 100.0 µM,97% (active)
same,growth inhibition,[7]; [16],18%
same,growth inhibition,[7]; [17],79% (active)
same,growth inhibition,[7]; at 50.0 µM,86.5% (active)
same,growth inhibition,[8]; at 1.2 µM,-2%
same,growth inhibition,[8]; at 3.7 µM,-7%
same,growth inhibition,[8]; at 11.0 µM,43%
same,growth inhibition,[8]; at 33.0 µM,96% (active)
same,growth inhibition,[8]; at 100.0 µM,99% (active)
same,growth inhibition,[9]; [16],-6%
same,growth inhibition,[9]; [17],31%
same,growth inhibition,[9]; at 50.0 µM,87.7% (active)
same,growth inhibition,[10]; at 1.2 µM,-18%
same,growth inhibition,[10]; at 3.7 µM,-36%
same,growth inhibition,[10]; [16],17%
same,growth inhibition,[10]; at 11.0 µM,25%
same,growth inhibition,[10]; at 33.0 µM,93% (active)
same,growth inhibition,[10]; [17],51%
same,growth inhibition,[10]; at 50.0 µM,83% (active)
same,growth inhibition,[10]; at 100.0 µM,98% (active)
same,growth inhibition,[11]; at 1.2 µM,-35%
same,growth inhibition,[11]; at 3.7 µM,-22%
same,growth inhibition,[11]; at 11.0 µM,78% (active)
same,growth inhibition,[11]; at 33.0 µM,99% (active)
same,growth inhibition,[11]; at 100.0 µM,98% (active)
same,growth inhibition,[12]; at 1.2 µM,4%
same,growth inhibition,[12]; at 3.7 µM,19%
same,growth inhibition,[12]; at 11.0 µM,50%
same,growth inhibition,[12]; at 33.0 µM,98% (active)
same,growth inhibition,[12]; at 100.0 µM,99% (active)
same,growth inhibition,[13]; at 1.2 µM,0%
same,growth inhibition,[13]; at 3.7 µM,2%
same,growth inhibition,[13]; at 11.0 µM,51%
same,growth inhibition,[13]; at 33.0 µM,98% (active)
same,growth inhibition,[13]; at 100.0 µM,98% (active)
same,growth inhibition,[14]; [16],-2%
same,growth inhibition,[14]; [17],91% (active)
same,growth inhibition,[14]; at 50.0 µM,91.8% (active)
same,growth inhibition,[15]; at 1.2 µM,-8%
same,growth inhibition,[15]; at 3.7 µM,-7%
same,growth inhibition,[15]; at 11.0 µM,48%
same,growth inhibition,[15]; at 33.0 µM,97% (active)
same,growth inhibition,[15]; at 100.0 µM,98% (active)
